# Source: ChEMBL document CHEMBL4513160, “CO-ADD screening of MMV (CH) - Small Polar Library”
# Out of some 23,000 compounds screened, about 30 (0.1%) showed an effect of 50% or more. This is one part of a sample in which strong results are shown more often than they occur. Results with a measured potency or affinity are listed apart.
# System: Pseudomonas aeruginosa
# Details: Concentration 300 ug.mL-1; ASSAY_TEST Inhibition of Bacterial Growth; detection method Absorption (OD600); MEDIA CAMHB; plate type 384well; NBS; CORNING #3640; time 18 hr
row,SMILES,Inhibition [%]
1,CSCc1noc(CN2CCC(=O)NCC2C)n1 (stereo unspecified),2.5
2,CCc1n[nH]c(=O)n1CC,16.77
3,O=C1C=CC(=O)N1C1CCCCC1,14.45
4,O=C(c1cc(F)ccc1Br)N1CCNCC1,-21.94
5,CNCc1ncc(C)c(OC)c1C,22.51
6,CC(=O)NCc1ccc(C(=O)CSc2ccccn2)s1,23.63
7,CN(Cc1cccc(C#N)c1)C(=O)C1CC1,11.31
8,CN(C)S(=O)(=O)NCc1ccc(Cn2ccnc2)cc1,-10.43
9,NC(=O)CCNCc1ccc(Cl)c2cccnc12,17.51
10,OCc1cccc2ncccc12,-43.09
11,NC(=O)C1(NCc2ccc(Br)c3cccnc23)CC1,4.47
12,CC(=O)NCCCNCc1ccc(Br)c2cccnc12,29.22
13,O=C(c1nnsc1-c1ccc(Cl)cc1)N1CCSCC1,-1.35
14,CN(C)CCCC(=O)N1CCCC(CO)(CC2CC2)C1 (stereo unspecified),-1.87
15,CC1CCN(C(=O)CCN2C[C@H](C3CC3)[C@@H](N)C2)CC1,0.49
16,OC(CN1CCn2ccnc2C1)c1ccc(Cl)cc1 (stereo unspecified),-6.36
17,CSCCC(O)C(=O)NCCc1scnc1C (stereo unspecified),-25.65
18,COCCN(Cc1ccccn1)C(=O)CC1CCNC1 (stereo unspecified),-0.17
19,CN1CCOC[C@H]2CCN(C(=O)c3cccs3)C[C@H]21,-22.95
20,CNC(=O)C(C)Sc1nccn1-c1ccc(OC)cc1 (stereo unspecified),17.22
21,N#Cc1cccc(CN2CCCC(O)C2)c1 (stereo unspecified),9.18
22,CN(CCNC(=O)c1cnc[nH]1)Cc1ccc(F)cc1,37.03
23,CNC1(C(=O)OC)CCCCC1,-2.18

row,SMILES,Inhibition [%]
1,Cc1cc(NC(=O)CSCC(=O)N2CCC2)no1,7.6
2,CCOC(=O)c1nc(C)n(C)n1,10.82
3,c1cc2c(cc1CNc1nnc(C3CC3)o1)OCCO2,-5.88
4,O=C(CCCc1cn[nH]c1)N1CCc2ccccc2C1,6.06
5,CCCC(C)NC(=O)c1coc(C)n1 (stereo unspecified),-6.54
6,CCN(CC(C)C#N)C(=O)c1ccc(Br)o1 (stereo unspecified),-3.61
7,COC(=O)[C@@H]1CCN[C@@H]1C(C)C,12.69
8,C1CN(C2CCN(c3nnc(C4CC4)o3)CC2)CCS1,8.74
9,C=C(C)CNC(=O)Nc1cccc(N2CCNC2=O)c1,-38.18
10,CCc1ccc(CN(CCO)Cc2nccn2C)nc1,-17.17
11,Clc1ccc(-c2noc(CN3CCCNCC3)n2)cc1,46.35
12,NC(=O)c1cc(N2CCCC2)ccn1,-17.78
13,Fc1ccc2[nH]cnc2c1,26.41
14,CNCCC1CCCO1 (stereo unspecified),6.91
15,CNC1CC(=O)N(Cc2ccccc2)C1=O (stereo unspecified),-1.73
16,CC1(C)C[S+]([O-])CCN1C(=O)c1cccc(F)c1Cl (stereo unspecified),17.16
17,CCN(CC)C(=O)[C@@H]1C[C@@H](N)CN1C(=O)CS(C)(=O)=O,7.51
18,Nc1ncn(S(=O)(=O)c2ccccc2)n1,-6.3
19,Cc1n[nH]cc1CNCc1ccc(-n2ccnc2)nc1,0.04
20,O=C(CC1CCCN1)c1ccco1 (stereo unspecified),24.64
21,CC(O)C(=O)NC(N)=O (stereo unspecified),10.69
22,O=c1ccoc2ccc(F)cc12,24.86
23,CCCn1cnnc1CNCC(=O)Nc1cnccn1,7.89

row,SMILES,Inhibition [%]
1,CNC(=O)NC(=O)C(C)N1CCN(c2nccs2)CC1 (stereo unspecified),0.51
2,CCCc1nnc(N2CCC3(CC2)OCC(C)O3)s1 (stereo unspecified),-23.27
3,CC(C)NC(=O)c1cn(Cc2ccc(Cl)cc2)nn1,37.8
4,CCOC(=O)CNC(=O)N1CCn2cccc2C1C (stereo unspecified),-25.66
5,O=C(Cc1ccsc1)N[C@@H]1CCOC[C@H]1OCCO,1.98
6,c1ccc(C2=NN=C(NC3CC3)SC2)cc1,6.85
7,O=C(Cc1cccc(O)c1)NCCn1cc(Cl)cn1,-17.42
8,COc1cc(C(=O)N[C@@H]2CC[C@@H](N)C2)ccc1F,12.15
9,N[C@@H]1CCOc2c(F)ccc(F)c21,32.11
10,CC(Sc1ccccc1Cl)C(=O)NCC(=O)N(C)C (stereo unspecified),4.5
11,CCC(c1ccc(F)cc1)N1CC[S+]([O-])CC1 (stereo unspecified),11.41
12,NS(=O)(=O)N(Cc1cccnc1)Cc1ccco1,8.52
13,COCCNCC(=O)Nc1cccc(CSC)c1,7.12
14,CCn1nc(C)c(CN2CCCCC(N)C2)c1C (stereo unspecified),14.9
15,O=C(CCN1CCC(CO)CC1)Nc1ccccc1F,3.62
16,Cc1noc(CN2CCN(S(C)(=O)=O)CC2)n1,-16.86
17,CCS(=O)(=O)c1cncnc1N,19.95
18,Cc1noc(C)c1CCC(=O)NC(C)c1ccccn1 (stereo unspecified),-45.2
19,Cc1cc(C)cc(N2CCNCC2=O)c1,2.16
20,NC(=O)C1=NOC(CNCc2ccccc2Cl)C1 (stereo unspecified),23
21,Cc1cc(C(=O)N[C@@H]2CCOC[C@H]2O)sc1C,10.73
22,COc1ccc2[nH]c(CCCN)nc2c1,28.12
23,N[C@H]1CCCNC1=O,19.57

row,SMILES,Inhibition [%]
1,CCc1nc(CNC(=O)C2CCCO2)cs1 (stereo unspecified),6.65
2,CCS(=O)(=O)NC1CCN(C(=O)c2cccc(F)c2)C1 (stereo unspecified),13
3,Cc1noc(CN(C)CCC2CCOCC2)n1,-10.62
4,O=C(NCc1ccc2c(c1)OCCCO2)c1cscn1,14.64
5,NC1CC(=O)Nc2ccccc21 (stereo unspecified),18.18
6,CC(C)C[C@@H](N)C(=O)NCc1ccc2nsnc2c1,6.42
7,CC(C)C(=O)NC1CCCNC1 (stereo unspecified),-0.49
8,N#Cc1ccc(NCc2ccccc2F)nc1,16.68
9,Cn1cnnc1CCNC(=O)c1cc(Cl)c(Cl)n1C,15.17
10,COCCC(=O)c1ccc(F)cc1,19.26
11,CCN1CCCC1CNC(=O)c1c[nH]nn1 (stereo unspecified),16.01
12,Cc1cc(C)cc(NC(=O)CNCCCO)c1,5.1
13,NC1CCCc2c(F)cccc21 (stereo unspecified),23.88
14,Fc1ccc2nc(N3CCCNCC3)oc2c1F,33.45
15,Cc1n[nH]c(C)c1NC(=O)C(C)CN (stereo unspecified),18.11
16,CN(Cc1ccc2c(c1)OCO2)C(=O)c1cncs1,25.32
17,COC(=O)c1ccc(=O)n(CC(=O)NCCC(C)C)c1,4.64
18,O=C(NCCOc1ncccc1Cl)c1cscn1,13.9
19,COc1ccc(CN2C[C@H](O)[C@@H](N(C)C)C2)c(C)c1C,27.33
20,Cc1cc(C(=O)N2C[C@H](C3CC3)[C@@H](N)C2)ccc1O,1.32
21,CC1CCN(CCNC(=O)c2cnccn2)CC1,-12.84
22,CNCCN1CCOC(C)(C)C1,9.7
23,NS(=O)(=O)c1ccc(NC(=O)Cn2ccnc2)cc1,5.95

row,SMILES,Inhibition [%]
1,Cc1cc(C(=O)O)cc(N2C[C@H](C3CC3)[C@@H](N)C2)n1,-2.3
2,CC(SCCN1CCOCC1)C(=O)N(C)C(C)C (stereo unspecified),5.48
3,N#Cc1ccc(Br)o1,8.03
4,Cc1cccc(C)c1-n1nnnc1SCC(N)=O,21.56
5,CNC(=O)C1CCN(CCCOc2ccccc2)CC1,24.15
6,CCCNC(=O)CCNC(=O)NCC,0.02
7,CCc1ccc(C(=O)NC2CNC[C@@H]2OC)o1 (stereo partly specified),36.32
8,NCC1(CCO)CCOC1 (stereo unspecified),6.83
9,COc1cccc(-c2ccc(CNS(N)(=O)=O)cc2)c1,23.3
10,O=C(NCC1CCNCC1)c1ccncc1,12.69
11,CCN(CCn1cccn1)C(=O)CNC(=O)N(C)C,-8.78
12,CCN(c1ccccc1)S(N)(=O)=O,5.95
13,COc1c(C)cnc(CNC(=O)CSC)c1C,1.37
14,CN1CCC(NC(=O)CSCc2cccs2)CC1,12.03
15,CNC(=O)NC1CN(C(=O)OC(C)(C)C)C1,-6.26
16,CN(C)CCCOc1cccc(CN2CC(O)C2)c1,2
17,OC1(CNCc2ccccn2)CCc2ccccc21 (stereo unspecified),24.9
18,Cc1c(Cl)cccc1C(=O)NC(C)c1nnnn1C (stereo unspecified),8.95
19,Cc1cc(N(C)C)n2nccc2n1,-18.53
20,CCN(CC)C(=O)COc1ccc(C(C)=O)c(F)c1,4.67
21,COc1cn(C)c(C(=O)NCc2ccco2)cc1=O,21.6
22,CC(=O)c1ccc(CNc2nccnc2C#N)nc1C,14.58
23,Cc1nc(C2CCN(C(=O)c3cn[nH]c3)CC2)no1,-1.22

row,SMILES,Inhibition [%]
1,NC1CCC(NC(=O)c2ccnc(C3CC3)n2)CC1 (stereo unspecified),4.44
2,CN1CCC(CCNS(C)(=O)=O)CC1,-4.45
3,CCCc1noc(C(C)Nc2cccc(C(N)=O)c2)n1 (stereo unspecified),24.66
4,O=S1(=O)CCC(NCc2csc(-c3ccccn3)n2)C1 (stereo unspecified),17.32
5,CCC1CN(Cc2ccnc(N)c2)CCO1 (stereo unspecified),4.62
6,COCCNC(=O)CNC(=O)c1cc(C)cc(C)c1Br,7.79
7,CNCCCNC(=O)CCc1ccsc1,-24.67
8,CCC(C)NC(=O)NCc1ccc(-n2ccnc2)nc1 (stereo unspecified),14.1
9,CN1CCN(C(=O)C2COc3ccccc3O2)CC1=O (stereo unspecified),3.72
10,Cc1ccccc1CNc1nnc(CO)s1,26.98
11,CC1(CO)COCCN1Cc1ccccc1 (stereo unspecified),11.96
12,Cc1cccc(C(=O)Nc2nnn(C)n2)c1,2.82
13,Cc1n[nH]c(C)c1S(=O)(=O)N1CCN(C)CC1,33.93
14,CCNC(=O)Nc1c[nH]nc1C1CCCNC1 (stereo unspecified),15.62
15,NS(=O)(=O)NCC1CCCN(CCC2CCCC2)C1 (stereo unspecified),13.03
16,Cc1nc(CN2CCC(O)(CN3CCCC3)CC2)c[nH]1,20.39
17,O=C(C1CCCO1)N1CCN(c2cc(Br)ccn2)CC1 (stereo unspecified),3.3
18,c1ccc(-c2nc3c([nH]2)CCNC3)cc1,7.84
19,CNC(=O)CN1CCCC(CO)(CC=C(C)C)C1 (stereo unspecified),20.92
20,N#Cc1ccc(CN2CCC3(CCC3O)CC2)cc1 (stereo unspecified),20.3
21,Cc1ocnc1C(=O)NCCNC(=O)c1cccnc1,1.53
